Laboratory results taken from the supplement of paper PMC9694430.
Structures can show the parent of a compound that is named as a salt.

Columns and labels:
Experiment in all cases: thermal shift delta Tm vs DMSO control; higher = stronger stabilization (binding)
Conditions in all cases: 12.5 µM; protein concentration 2 µM
[1] = system: LOC_OS01G01410-cb001
Outline: (§1)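 Purified, E. coli-expressed rice kinase domain constructs were tested by differential scanning fluorimetry in 96-well plates: 19.5 μl of 2 μM kinase in 100 mM potassium phosphate pH 7.5, 150 mM NaCl, 10% glycerol, 5 × SYPRO Orange, plus compound in DMSO. Fluorescence was read from 25°C to 95°C at 0.05°C/s. Melting temperatures came from Boltzmann fits, and the shift is the triplicate mean relative to protein with DMSO alone.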

[2] = system: LOC_OS01G02750-cb003
Outline: as §1

[3] = system: LOC_OS01G10900-cb004
Outline: as §1

[4] = system: LOC_OS01G13800-cb001
Outline: as §1

[5] = system: LOC_OS01G14860-cb001
Outline: as §1

[6] = system: LOC_OS01G21960-cb002
Outline: as §1

[7] = system: LOC_OS01G39600-cb002
Outline: as §1

[8] = system: LOC_OS01G48390-cb002
Outline: as §1

[9] = system: LOC_OS01G51400-cb002
Outline: as §1

[10] = system: T1, LOC_OS01G52050-cb004
T1 sequence (whole entry): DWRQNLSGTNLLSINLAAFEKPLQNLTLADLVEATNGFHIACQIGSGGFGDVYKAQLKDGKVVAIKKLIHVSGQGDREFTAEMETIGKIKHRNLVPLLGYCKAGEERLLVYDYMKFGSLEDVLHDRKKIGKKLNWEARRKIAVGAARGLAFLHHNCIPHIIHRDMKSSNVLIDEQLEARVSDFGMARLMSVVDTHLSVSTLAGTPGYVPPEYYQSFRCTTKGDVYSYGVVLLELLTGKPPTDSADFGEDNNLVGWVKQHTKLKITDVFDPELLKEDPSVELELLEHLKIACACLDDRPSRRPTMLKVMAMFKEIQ
Outline: as §1

| Compound | thermal shift delta Tm [1] [°C] | thermal shift delta Tm [2] [°C] | thermal shift delta Tm [3] [°C] | thermal shift delta Tm [4] [°C] | thermal shift delta Tm [5] [°C] | thermal shift delta Tm [6] [°C] | thermal shift delta Tm [7] [°C] | thermal shift delta Tm [8] [°C] | thermal shift delta Tm [9] [°C] | thermal shift delta Tm [10] [°C] |
| --- | --- | --- | --- | --- | --- | --- | --- | --- | --- | --- |
| O=c1c(O)c(-c2cc(O)c(O)c(O)c2)oc2cc(O)cc(O)c12 [Myricetin] | 2.93 | 26.2 | 1.94 | 1.96 | 5.72 | 5.56 | 4.45 | 2.72 | 2.08 | 5.01 |
| CCN(CC)CCCC(C)Nc1ccnc2cc(Cl)ccc12 (stereo not given) [Chloroquine Phosphate] | 0.08 | 1.04 | 0.14 | 0.44 | 0.13 | 0.63 | -0.06 | -0.02 | 0 | -0.11 |
| COc1cccc2cc(-c3nc([C@H]4CC[C@H](C(=O)O)CC4)n4ncnc(N)c34)[nH]c12 | 0.94 | 0.05 | 0.36 | -0.29 | 0.44 | 0.7 | 0.94 | 0.31 | 0.16 | 0.07 |
| COc1cc2c3cc1Oc1c(OC)c(OC)cc4c1[C@@H](Cc1ccc(O)c(c1)Oc1ccc(cc1)C[C@@H]3N(C)CC2)N(C)CC4 [Berbamine (dihydrochloride)] | -0.04 | 0.3 | 0.03 | -0.62 | -0.18 | 0.36 | -0.05 | 0.32 | -0.01 | 0.22 |
| CC[C@@H]1C(=O)N(C)c2cnc(Nc3ccc(C(=O)N[C@H]4CC[C@H](N5CCN(CC6CC6)CC5)CC4)cc3OC)nc2N1C(C)C [Volasertib (BI 6727)] | 0.74 | 0.38 | 0.15 | 0.22 | 0.21 | 0.37 | 0.25 | 0.32 | 0.11 | 0.22 |
| Nc1nc(N)c(N=O)c(OCC2CCCCC2)n1 | 0.83 | 0.95 | 0.44 | -0.3 | 1.5 | 1.67 | -1.66 | 0.08 | 0.44 | 1.13 |
| Cc1ccc(NC(=O)c2ccc(CN3CCN(C)CC3)cc2)cc1Nc1nccc(-c2cccnc2)n1 [Imatinib (STI571)] | 0.68 | 0 | 1.47 | -0.47 | 0.24 | -0.24 | -0.27 | 1.69 | 0.14 | 0.62 |
| COc1ccc(F)c(F)c1C(=O)c1cnc(NC2CCN(S(C)(=O)=O)CC2)nc1N | 0.43 | -0.36 | 0.34 | -0.08 | 2.35 | 0.93 | 0.19 | 0.42 | -0.07 | -0.14 |
| COc1cc2nccc(Oc3ccc(NC(=O)C4(C(=O)Nc5ccc(F)cc5)CC4)cc3)c2cc1OC [Cabozantinib malate (XL184)] | 0.01 | 0.45 | 0.03 | 0.12 | 0.34 | 0.57 | 0.26 | 3.62 | 0.63 | 0.38 |
| Cc1[nH]c(/C=C2\C(=O)Nc3ccc(S(=O)(=O)N(C)c4cccc(Cl)c4)cc32)c(C)c1C(=O)N1CCN(C)CC1 | 1.44 | 2.62 | 0.43 | 0.07 | 0.57 | 0.44 | -0.1 | 0.18 | 0.14 | 1.01 |
| O=c1c(O)c(-c2ccc(O)c(O)c2)oc2cc(O)cc(O)c12 [Quercetin] | 3.05 | 7.25 | 1.68 | 1.97 | 3.55 | 3.4 | 6.51 | 2.95 | 1.5 | 6.25 |
| Oc1c2ccccc2c2c3c(cccc13)N=N2 | 3.59 | 5.55 | 3.61 | 0.39 | 2.06 | 2.7 | 1.16 | 5.42 | 0.42 | 7.57 |
| O=c1cc(N2CCOCC2)oc2c(-c3ccc4c(c3)OCCO4)csc12 | 0.37 | 2.36 | 3.38 | -0.36 | 2.26 | 0.76 | 0.21 | 1.47 | 0.47 | 4.58 |
| Cc1cc(C(=O)NOCCO)c(Nc2ccc(I)cc2F)n(C)c1=O | 0.56 | 0.29 | 0.4 | 0.2 | 0.16 | 0.85 | -0.46 | 0.25 | -0.04 | -0.21 |
| N=C(N)NC(=N)NCCc1ccccc1 [Phenformin HCl] | 0.54 | 0.14 | 0.3 | -0.2 | 0.25 | 0.77 | -0.37 | 0.38 | 0.25 | 0.48 |
| OC1CCC(Nc2ncc3nc(Nc4c(F)cc(F)cc4F)n([C@H]4CCOC4)c3n2)CC1 (stereo not given in full) [Tanzisertib(CC-930)] | 0.32 | 0.43 | 0.32 | 0.7 | 0.73 | 0.08 | 0.06 | 0.2 | 0.08 | 2.88 |
| Oc1ccc(Nc2nc(-c3ccc(Cl)cc3)cs2)cc1 | 1.11 | 3.1 | 0.5 | 0.46 | 1.41 | -0.09 | 4.96 | 1.3 | 1.51 | 3.09 |
| CN1CCN(c2ccc3nc(-c4c(N)c5c(F)cccc5[nH]c4=O)[nH]c3c2)CC1 [Dovitinib (TKI-258) Dilactic Acid] | 5.85 | 2.07 | 4.46 | -0.49 | 1.65 | 3.5 | 4.66 | 3.4 | 0.79 | 6.33 |
| c1cncc(CN2CCC(n3ncc4c(N5CCOCC5)nc(-c5ccc6[nH]ccc6c5)nc43)CC2)c1 | 0.33 | -0.32 | 0.65 | 0.33 | 0.21 | 0.55 | 0.03 | 0.18 | 0.45 | -0.01 |
| COc1cc2ncnc(Oc3ccc(CC(=O)Nc4cnn(C(C)C)c4)cc3)c2cc1OC | 0.27 | 0 | 0.09 | -0.43 | 0.03 | 0.08 | -1.25 | 0.97 | 0.22 | -0.1 |
| CO[C@H]1C[C@@H]2CC[C@@H](C)[C@@](O)(O2)C(=O)C(=O)N2CCCC[C@H]2C(=O)O[C@H]([C@H](C)C[C@@H]2CC[C@@H](OP(C)(C)=O)[C@H](OC)C2)CC(=O)[C@H](C)/C=C(\C)[C@@H](O)[C@@H](OC)C(=O)[C@H](C)C[C@H](C)/C=C/C=C/C=C/1C [Ridaforolimus (Deforolimus, MK-8669)] | 0.73 | -1.9 | 0.47 | 0.18 | 0.16 | 0.07 | -0.26 | 0.54 | -0.09 | 0.11 |
| CC(C)(CCCCCC(O)CCCCCC(C)(C)C(=O)O)C(=O)O | 0.55 | 0.54 | 0.09 | 0.41 | -0.23 | 0.39 | -0.54 | 0.29 | 0.29 | 0.02 |
| Cn1nccc1Nc1nccc(-c2ccn([C@H](CO)c3ccc(Cl)c(F)c3)c(=O)c2)n1 | 0.99 | 1.21 | 0.24 | -0.2 | 5 | 0.94 | 0.18 | 0.6 | 0.59 | 0.85 |
| O=C(Nc1cccnc1)c1cc(-c2ccnc(F)c2)ccc1OCc1ccccc1 | 2.5 | 0.28 | -0.53 | 0.66 | -0.01 | 0.38 | -0.21 | 0.88 | 0.01 | -0.04 |
